# In PubChem BioAssay:
# Calls of active or inactive are those of the source.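 The calls were made as follows: active = normalized viability below 100% at a tested concentration; inactive = the rest.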
# Test: drug combination growth inhibition, ovarian cancer – cell-based, oncology-focused library, rucaparib conditional, profiling panel (AID 1508598)
# Conditions: patient-derived ovarian cancer cells, CellTiter-Glo viability, 144 h; at 0.00122 µM; OCI-P5x cells; with rucaparib 20 µM; hits give low values; 100% = cells with rucaparib alone
row,SMILES,viability
1,N#CCNC(=O)c1ccc(-c2ccnc(Nc3ccc(N4CCOCC4)cc3)n2)cc1,105% (inactive)
2,Nc1nc(Nc2ccc(S(N)(=O)=O)cc2)nn1C(=O)c1c(F)cccc1F,91.5% (active)
3,O=C(Nc1ccccc1-c1cn2c(CN3CCNCC3)csc2n1)c1cnc2ccccc2n1,117% (inactive)
4,COc1ccc(-c2ccc3c(N4CCOCC4)nc(N4C[C@@H](C)O[C@@H](C)C4)nc3n2)cc1CO,109% (inactive)
5,CC1(C)CNc2cc(NC(=O)c3cccnc3NCc3ccncc3)ccc21,134% (inactive)
6,COc1cc2nccc(Oc3ccc(NC(=O)Nc4cc(C)on4)c(Cl)c3)c2cc1OC,101% (inactive)
7,N#Cc1c(NC(=O)c2cccc3ccccc23)sc2c1CCCC2,95.3% (active)
8,COc1ccc(-c2ccc3c(N4CCOC[C@@H]4C)nc(N4CCOC[C@@H]4C)nc3n2)cc1CO,94.9% (active)
9,Cc1cnc(NC(=O)Nc2cc(Br)c(C)cc2OC[C@@H]2CNCCO2)cn1,47.7% (active)
10,COC(=O)c1ccc2c(C(=Nc3ccc(N(C)C(=O)CN4CCN(C)CC4)cc3)c3ccccc3)c(O)[nH]c2c1,95.9% (active)
11,Cc1ccc(F)c(NC(=O)Nc2ccc(-c3cccc4[nH]nc(N)c34)cc2)c1,81.6% (active)

# Same assay, conditions: patient-derived ovarian cancer cells, CellTiter-Glo viability, 144 h; at 0.00122 µM; OCI-P5x cells; without rucaparib; hits give low values
row,SMILES,viability
1,N#CCNC(=O)c1ccc(-c2ccnc(Nc3ccc(N4CCOCC4)cc3)n2)cc1,103% (inactive)
2,Nc1nc(Nc2ccc(S(N)(=O)=O)cc2)nn1C(=O)c1c(F)cccc1F,86% (active)
3,O=C(Nc1ccccc1-c1cn2c(CN3CCNCC3)csc2n1)c1cnc2ccccc2n1,116% (inactive)
4,COc1ccc(-c2ccc3c(N4CCOCC4)nc(N4C[C@@H](C)O[C@@H](C)C4)nc3n2)cc1CO,108% (inactive)
5,CC1(C)CNc2cc(NC(=O)c3cccnc3NCc3ccncc3)ccc21,102% (inactive)
6,COc1cc2nccc(Oc3ccc(NC(=O)Nc4cc(C)on4)c(Cl)c3)c2cc1OC,94.7% (active)
7,N#Cc1c(NC(=O)c2cccc3ccccc23)sc2c1CCCC2,109% (inactive)
8,COc1ccc(-c2ccc3c(N4CCOC[C@@H]4C)nc(N4CCOC[C@@H]4C)nc3n2)cc1CO,92.8% (active)
9,Cc1cnc(NC(=O)Nc2cc(Br)c(C)cc2OC[C@@H]2CNCCO2)cn1,17.5% (active)
10,COC(=O)c1ccc2c(C(=Nc3ccc(N(C)C(=O)CN4CCN(C)CC4)cc3)c3ccccc3)c(O)[nH]c2c1,102% (inactive)
11,Cc1ccc(F)c(NC(=O)Nc2ccc(-c3cccc4[nH]nc(N)c34)cc2)c1,16.8% (active)

# Same assay, conditions: patient-derived ovarian cancer cells, CellTiter-Glo viability, 144 h; at 0.00488 µM; OCI-C5x cells; with rucaparib 10 µM; hits give low values; 100% = cells with rucaparib alone
row,SMILES,viability
1,N#CCNC(=O)c1ccc(-c2ccnc(Nc3ccc(N4CCOCC4)cc3)n2)cc1,110% (inactive)
2,Nc1nc(Nc2ccc(S(N)(=O)=O)cc2)nn1C(=O)c1c(F)cccc1F,93.6% (active)
3,O=C(Nc1ccccc1-c1cn2c(CN3CCNCC3)csc2n1)c1cnc2ccccc2n1,106% (inactive)
4,COc1ccc(-c2ccc3c(N4CCOCC4)nc(N4C[C@@H](C)O[C@@H](C)C4)nc3n2)cc1CO,112% (inactive)
5,CC1(C)CNc2cc(NC(=O)c3cccnc3NCc3ccncc3)ccc21,112% (inactive)
6,COc1cc2nccc(Oc3ccc(NC(=O)Nc4cc(C)on4)c(Cl)c3)c2cc1OC,107% (inactive)
7,N#Cc1c(NC(=O)c2cccc3ccccc23)sc2c1CCCC2,113% (inactive)
8,COc1ccc(-c2ccc3c(N4CCOC[C@@H]4C)nc(N4CCOC[C@@H]4C)nc3n2)cc1CO,124% (inactive)
9,Cc1cnc(NC(=O)Nc2cc(Br)c(C)cc2OC[C@@H]2CNCCO2)cn1,103% (inactive)
10,COC(=O)c1ccc2c(C(=Nc3ccc(N(C)C(=O)CN4CCN(C)CC4)cc3)c3ccccc3)c(O)[nH]c2c1,114% (inactive)
11,Cc1ccc(F)c(NC(=O)Nc2ccc(-c3cccc4[nH]nc(N)c34)cc2)c1,119% (inactive)

# Same assay, conditions: patient-derived ovarian cancer cells, CellTiter-Glo viability, 144 h; at 0.00488 µM; OCI-C5x cells; without rucaparib; hits give low values
row,SMILES,viability
1,N#CCNC(=O)c1ccc(-c2ccnc(Nc3ccc(N4CCOCC4)cc3)n2)cc1,117% (inactive)
2,Nc1nc(Nc2ccc(S(N)(=O)=O)cc2)nn1C(=O)c1c(F)cccc1F,93.3% (active)
3,O=C(Nc1ccccc1-c1cn2c(CN3CCNCC3)csc2n1)c1cnc2ccccc2n1,110% (inactive)
4,COc1ccc(-c2ccc3c(N4CCOCC4)nc(N4C[C@@H](C)O[C@@H](C)C4)nc3n2)cc1CO,120% (inactive)
5,CC1(C)CNc2cc(NC(=O)c3cccnc3NCc3ccncc3)ccc21,122% (inactive)
6,COc1cc2nccc(Oc3ccc(NC(=O)Nc4cc(C)on4)c(Cl)c3)c2cc1OC,106% (inactive)
7,N#Cc1c(NC(=O)c2cccc3ccccc23)sc2c1CCCC2,109% (inactive)
8,COc1ccc(-c2ccc3c(N4CCOC[C@@H]4C)nc(N4CCOC[C@@H]4C)nc3n2)cc1CO,119% (inactive)
9,Cc1cnc(NC(=O)Nc2cc(Br)c(C)cc2OC[C@@H]2CNCCO2)cn1,121% (inactive)
10,COC(=O)c1ccc2c(C(=Nc3ccc(N(C)C(=O)CN4CCN(C)CC4)cc3)c3ccccc3)c(O)[nH]c2c1,118% (inactive)
11,Cc1ccc(F)c(NC(=O)Nc2ccc(-c3cccc4[nH]nc(N)c34)cc2)c1,112% (inactive)
